What all share (test): NCI-60 one-dose screen, 48 h (100 = growth as untreated, 0 = no growth, -100 = all killed)
What all share (settings): 10 µM unless noted

Test [1] relates to RPMI-8226 leukemia.
Test [2] concerns OVCAR-8 ovarian.
The subject of test [3] is OVCAR-5 ovarian.
Test [4] concerns OVCAR-4 ovarian.
The subject of test [5] is SK-OV-3 ovarian.
The subject of test [6] is OVCAR-3 ovarian.
For test [7], the system named is HS 578T breast.
For test [8], the system named is NCI/ADR-RES ovarian.
The test system of test [9] is T-47D breast.
Test [10] deals with MDA-MB-435 melanoma.
In test [11] the test system is SW-620 colon.
The subject of test [12] is MCF7 breast.
The test system of test [13] is HCT-116 colon.
Test [14] concerns KM12 colon.
In test [15] the test system is BT-549 breast.
The subject of test [16] is HCC-2998 colon.
Test [17] relates to IGROV1 ovarian.

About 83,000 compounds went through this panel and 20% of them were active in at least one assay; those are over-represented in the sample as a whole.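 Plates (96-well) were seeded with cells, treated with compound at one concentration, and incubated for 48 hours before percent growth was determined.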 A number with no mark means an inactive call. Active and inactive are the calls of the source. The calls were made as follows: active = growth percent below 10; inactive = the rest.

As for `Nc1cc(Cl)c(S(N)(=O)=O)cc1S(N)(=O)=O`, the growth in [1] is 122%; in test [2], 115%; in test [3], 102%; in test [4], 96.6%; in test [5] it was 117%; in test [6] it was 137%. Also, the growth in [7] is 106%; in test [8], 35.1%; in [9], 117%; in [10], 113%; in test [11], 107%; in test [12], 96.2%. Besides, the growth is 121% in [13] and 105% in test [14].

Turning to `O=c1[nH]c(=O)n(C2CC(O)C(CO)O2)cc1C(F)(F)F` (stereo unspecified), the growth in test [1] was -23% (active); in test [2] it was 48.5%; in [3], 54.5%; in test [4] it was 78.1%; in test [5], 74.3%; in [6], 69.7%. Besides, the growth in [7] was 70.8%; in test [8], -56.9% (active); in test [9], 52.8%; in test [10] it was 47.8%; in [11], 52.7%; in [12], 23.6%. Besides, the growth is 39.4% in test [13] and 51.8% in [14].

With `CCC(c1ccccc1)c1noc(CCN(CC)CC)n1` (stereo unspecified), the growth was 76.7% in test [1]; 94.8% in [2]; 89.8% in test [3]; 109% in test [4]; 97% in [5]; 115% in test [6]. The growth in test [7] was 125%; in test [8] it was 105%; in [9], 94.4%; in test [15], 84.6%; in [10] it was 110%; in [11], 120%. Further, the growth in test [12] is 86.5%; in test [13], 92%; in test [16], 106%; in test [14] it was 105%.

For the molecule `CC(=O)Nc1ccc2c(c1)Cc1c(F)c(F)c(F)c(F)c1-2`, the growth was 22.5% in test [1]; 79.6% in [2]; 44.1% in [3]; 85.7% in [4]; 113% in test [5]; 105% in test [6]. For the same molecule, the growth in test [7] was 96.6%; in test [8], -39.9% (active); in test [9] it was 85.6%; in test [10] it was 101%; in test [11], 103%; in [12], 86.7%. Also, the figures for the growth in test [13] and in [14] were 86.3% and 92.8%, respectively.

For the molecule `Cc1cc(=O)n2n1-c1ccc(Cl)cc1NC(=O)C2`, the growth is 99.2% in test [1]; 97% in test [2]; 103% in test [3]; 98.8% in test [4]; 112% in test [17]; 108% in [6]. Besides, the growth is 117% in [7]; 108% in [8]; 118% in test [9]; 104% in test [15]; 88.2% in test [10]; 109% in [11]. Also, the growth was 94.1% in test [12], 107% in test [13], 110% in test [16] and 114% in [14].

On to `O=c1c(O)cccn1CCCNCCCN(CCCn1cccc(O)c1=O)CCCn1cccc(O)c1=O`, for which the growth in [1] was 131%; in [2] it was 114%; in [3], 94.7%; in [4], 101%; in test [5], 97.3%; in test [6] it was 103%. Moreover, the growth in test [7] is 120%; in test [8] it was 101%; in test [9] it was 101%; in test [15] it was 113%; in test [10], 104%; in [11], 99.1%. The growth is 104% in [12], 108% in test [13], 101% in test [16] and 106% in [14].

Consider `O=c1ccn(C2OC(CO)C(O)C2F)c(=O)[nH]1` (stereo unspecified), for which the growth was 106% in test [1]; 115% in test [2]; 94% in [3]; 110% in test [4]; 114% in test [5]; 109% in test [6]. Moreover, the growth is 140% in test [7]; 98.5% in test [8]; 90% in test [9]; 115% in test [15]; 107% in test [10]; 102% in [11]. Also, the growth in test [13] was 108%; in test [16], 97.8%; in test [14], 111%.

As to `C[n+]1ccc(Nc2ccc(NC(=O)c3ccc(Nc4cc[n+](C)c5ccc(N)cc45)cc3)cc2)cc1`, the growth in test [1] is 68.1%; in [2], 94.8%; in [3] it was 90.6%; in test [4], 103%; in test [5] it was 99.1%; in [6] it was 115%. For the same molecule, the growth was 108% in test [7]; 99.4% in [8]; 102% in test [9]; 88.7% in test [10]; 105% in test [11]; 96.2% in test [12]. Besides, the growth in test [13] was 95%; in [16], -27.7% (active); in test [14], 109%.

Consider `COc1ccc(C2CC(c3ccc(OC)c(OC)c3)=NN2C(=O)c2cc(OC)c(OC)c(OC)c2)c(OC)c1` (stereo unspecified), for which the growth was 92.4% in [1]; 91.2% in [2]; 93% in [3]; 74.7% in [4]; 61.6% in [17]; 52.9% in test [6]. In addition, the growth in test [7] was 49.6%; in test [8] it was 53.2%; in test [9] it was 82%; in [15], 63.2%; in test [10], 3.86% (active); in [11] it was 62.2%. Moreover, the growth in [12] is 35.1%; in [13], 68.7%; in test [16], 96.5%; in [14] it was 61.5%.

On to `CSc1nnc(C2=CC(=O)c3ccccc3C2=O)n1-c1ccccc1`, for which the growth in test [1] is 72.2%; in test [2], 94.6%; in [3] it was 113%; in test [4] it was 99.2%; in [17] it was 80.4%; in [6], 91.6%. The growth in test [7] is 112%; in test [8] it was 98%; in test [9] it was 78.4%; in test [15], 92.9%; in test [10], 96.7%; in [11], 92.1%. For the same molecule, the growth in [12] is 94.5%; in test [13], 73.8%; in [16], 85%; in [14], 61.5%.

Turning to `CC(=O)NCCSC(=O)C(=O)SCCNC(C)=O`, the growth in test [1] is 102%; in test [2], 112%; in test [3], 95.8%; in test [4], 103%; in [5] it was 114%; in test [6], 115%. Also, the growth in [7] is 119%; in test [8], 100%; in test [9], 105%; in test [10], 106%; in test [11], 116%; in test [12], 125%. The values for the growth in test [13] and in [14] were 110% and 107%, respectively.

As to `CO[C@H]1/C=C/O[C@@]2(C)Oc3c(C)c(O)c4c(O)c(c(/C=N/N5C(C)CN(Cc6ccccc6)CC5C)c(O)c4c3C2=O)NC(=O)/C(C)=C\C=C\[C@H](C)[C@H](O)[C@@H](C)[C@@H](O)[C@@H](C)[C@H](OC(C)=O)[C@@H]1C` (stereo partly specified), the growth was 83.5% in test [1]; 75.6% in [2]; 99.1% in test [3]; 89.8% in [4]; 116% in test [5]; 84.6% in [7]. In addition, the growth is -20.3% (active) in test [8]; 81.4% in [9]; 125% in [15]; 86.6% in test [10]; 80.1% in test [11]; 44.6% in test [12]. Moreover, the growth in test [13] was 37.9%; in test [14] it was 52.6%.

For the molecule `COc1ccc(-c2c(N)noc2-c2cc(OC)c3c(c2)OCCO3)cc1`, the growth in test [1] was 16%; in [2] it was 24.3%; in test [3], 36.5%; in test [5], 8.57% (active); in test [17], 24.8%; in test [6], -24.2% (active). Also, the growth was 25.9% in test [7]; -5.69% (active) in test [8]; 63.7% in [9]; 20.4% in [15]; -7.52% (active) in test [10]; 27% in test [11]. The growth in test [13] was 0.565% (active); in test [16], 18.9%; in [14], 0.643% (active).

Turning to `O=C(c1ccccc1)c1ccccc1Cl`, the growth in [1] was 88.5%; in test [2], 108%; in test [3], 104%; in test [5] it was 108%; in test [17], 106%; in test [6], 106%. Further, the growth was 102% in test [7]; 105% in test [8]; 98.9% in [9]; 85.8% in test [15]; 102% in test [10]; 106% in test [11]. Further, the growth in [12] is 107%; in test [13] it was 101%; in [16], 117%; in test [14] it was 96%.

With `Clc1ncn[nH]1`, the growth in [1] is 102%; in [2], 92%; in test [3], 107%; in test [4], 100%; in [17], 105%; in test [6], 105%. In addition, the growth was 106% in test [8]; 99.5% in test [9]; 105% in test [15]; 96.9% in [10]; 111% in test [11]; 90.3% in test [12]. For the same molecule, the results for the growth in [13], in test [16] and in test [14] were 108%, 89.8% and 101%, respectively.

Regarding `CCC[C@H](N[C@@H](C)C(=O)N1[C@H](C(=O)O)C[C@@H]2CCCC[C@@H]21)C(=O)OCC`, the growth is 109% in test [1]; 102% in test [2]; 88.9% in test [3]; 113% in [5]; 108% in test [17]; 104% in test [6]. For the same molecule, the growth in [7] is 98%; in test [8] it was 98.5%; in [9], 124%; in [15], 113%; in [10], 112%; in [11], 114%. Moreover, the values for the growth in test [13], in test [16] and in test [14] were 106%, 103% and 104%, respectively.

Take `COc1ccc(-c2c3c(nn2-c2ccc(N)cc2)CCc2cnoc2-3)cc1OC`: the growth in test [1] was 60%; in test [2], 65%; in test [3] it was 94.1%; in [4], 102%; in test [17] it was 97.6%; in [6], 83.1%. The growth in [8] was 77.6%; in test [9] it was 97%; in test [15], 81.4%; in test [10], 94.8%; in [11] it was 97.6%; in [12], 94.1%. The figures for the growth in test [13], in [16] and in test [14] were 84.4%, 98.4% and 82.1%, respectively.

As to `CCCCCCCCCCCCCCCCCc1nccn1CCO`, the growth in test [1] was 82.3%; in test [2] it was 80%; in [3] it was 71.4%; in test [17], 68.5%; in test [6] it was 86.2%; in [7] it was 83.4%. In addition, the growth in test [8] is 59.9%; in test [9] it was 47.1%; in [15], 70%; in test [10] it was 95%; in test [11] it was 61.3%; in test [16], 55.4%. Also, the growth in [14] was 85.6%.

As for `O=C(O)C(=O)O`, the growth in test [1] was 94.4%; in [2], 75.8%; in test [3], 56.8%; in test [4], 99.8%; in test [6], 114%; in test [7] it was 100%. Besides, the growth in [8] is -36.5% (active); in test [9], 94.4%; in [10], 96.4%; in test [11] it was 112%; in [12] it was 98.4%; in test [13], 101%. In addition, in test [14], the growth was 102%.

Turning to `O=[P@@]1(c2ccccc2)O[C@H](COCc2ccccc2)[C@@H](OCc2ccccc2)[C@H](OCc2ccccc2)[C@H]1NCc1ccccc1`, the growth in test [1] was 5.97% (active); in [2], 23.7%; in [3], 11.8%; in test [5] it was 41.7%; in test [6] it was 18.6%; in test [7] it was 49.9%. The growth was 12.5% in [8]; 15.9% in [9]; 4.37% (active) in [15]; 9.72% (active) in test [10]; 21.6% in [11]; 9.59% (active) in [12]. For the same molecule, the growth in test [13] was 8.21% (active); in test [16], 38.8%.

For the origin of these results see PubChem BioAssay (NCI).
